USP2a inh: blocks human ubiquitin-specific protease USP2a. USP2a enzymatic assay, qHTS inhibition. Potency, µM (top dose mostly 38.3 µM), inactives show top-dose activity change, negative = inhibition, hits mostly inhibitors. actives 0.1% (n = 60,000); further: nearly all actives have a fitted effect of over 60% in size
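20 nM USP2 core + cpd, 30 min RT; add 20 nM Ub-PLA2/20 uM NBD C6-HPC; read Ex460/Em535 at 0 h and 2.5 h. Normalized to NEM; qHTS curve fit/classification.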
HEK293 cAMP cs: raises cAMP in parental HEK293 cells, TSHR agonist counter-screen; parental HEK293 CNG cAMP sensor, membrane potential fluorescence; Potency, µM (highest dose often 57.1 µM), inactives show top-dose activation, usual class: activators; actives 2.5% (n = 73,000); further: % of control where 0% means no effect; nearly all actives have a fitted effect of over 55% in size
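Parental HEK 293 cells stably expressing a modified CNG channel (no TSHR) report cAMP rise as membrane depolarization. Membrane potential dye with 100 uM RO 20-1724 was loaded for 60 min at room temperature, then compound added for 30 min; fluorescence read at 590 nm.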
TSHR agonist: agonists of human thyroid stimulating hormone receptor; P16473; HEK293-CNG-TSHR cells (CNG channel as cAMP sensor), membrane potential dye, cAMP; Potency, µM (titrated, usually from 57.1 µM), for the others: top-dose activation, actives largely listed as activators; actives 0.48% (n = 73,000); AID 926; active means well fitted activation curve with a large enough effect in the main read-out, with a control signal flat, not every such curve was filed as active; inconclusive means small, poorly fitted or top-dose-only effect, or a change in a side signal; inactive means no such curve, though single readings can be large or run the other way; % of control where 0% means no effect;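 further: the control signal comes from parental cells without the receptor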
Target sequence (P16473 whole entry, looked up): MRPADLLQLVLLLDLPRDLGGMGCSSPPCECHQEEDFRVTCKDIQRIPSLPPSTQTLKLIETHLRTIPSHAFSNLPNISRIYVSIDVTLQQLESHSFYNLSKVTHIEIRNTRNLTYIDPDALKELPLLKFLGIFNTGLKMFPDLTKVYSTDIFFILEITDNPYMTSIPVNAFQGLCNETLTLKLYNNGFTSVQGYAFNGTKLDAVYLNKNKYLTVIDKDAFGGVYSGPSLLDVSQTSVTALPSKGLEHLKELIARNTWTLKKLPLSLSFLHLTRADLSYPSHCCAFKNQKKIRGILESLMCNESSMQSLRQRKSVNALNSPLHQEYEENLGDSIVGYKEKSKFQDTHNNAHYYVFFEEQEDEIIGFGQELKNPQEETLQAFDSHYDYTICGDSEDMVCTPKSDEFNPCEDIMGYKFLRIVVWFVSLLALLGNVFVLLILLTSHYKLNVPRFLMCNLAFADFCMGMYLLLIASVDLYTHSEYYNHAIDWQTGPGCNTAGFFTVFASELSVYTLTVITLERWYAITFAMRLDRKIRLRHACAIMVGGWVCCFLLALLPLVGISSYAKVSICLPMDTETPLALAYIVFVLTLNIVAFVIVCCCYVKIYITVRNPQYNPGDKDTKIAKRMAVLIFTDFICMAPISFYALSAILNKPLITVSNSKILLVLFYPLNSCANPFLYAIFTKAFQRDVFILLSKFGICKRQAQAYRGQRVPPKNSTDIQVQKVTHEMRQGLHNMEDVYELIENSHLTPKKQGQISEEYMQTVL
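HEK 293 cells stably expressing TSHR and a modified CNG channel, with CNG-only parental cells as counterscreen, were preloaded 60 min at room temperature with membrane potential dye containing 100 uM RO 20-1724. Compound exposure was 30 min, and depolarization was read as fluorescence at 590 nm.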
Casp1 inh: caspase-1 (human) inhibition, allosteric or competitive | P29466 | Caspase-1 enzyme, Ac-WEHD-AFC fluorogenic rate | Potency, µM (top dose mostly 57.5 µM), for inactives: top-dose activity change, negative = inhibition, most hits filed as inhibitors | actives 0.03% (n = 75,000) | AID 900;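 further: plate controls were vehicle for no effect and no substrate for full effect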
CRE Fsk mod: alters forskolin-stimulated CRE reporter signaling in CHO cells; CHO CRE-bla reporter (cAMP response element driving beta-lactamase), forskolin EC10, beta-lactamase ratio; Potency, µM (doses to about 38.2 µM), for inactives: at the top dose activity change, negative = inhibition, actives largely listed as activators; actives 2.5% (n = 71,000); AID 662; active means well fitted activation curve with a large enough effect in the signal ratio, with a control signal flat, not every such curve was filed as active; inconclusive means small, poorly fitted or top-dose-only effect, or effect the other way, or a change in a side signal; the % refers to the signal ratio; further: % of control where 0% means no effect
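Using CellSensor CRE-bla CHO cells in Opti-MEM with 0.5% dialyzed FBS, compounds were titrated with EC10 NKH 477 for 3 h at 37 °C. CCF4 ratio (460/530 nm) gave %Activity; AC50 derived.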
Casp7 inh: blocks human caspase-7 allosterically or competitively; actives 0.02% (n = 75,000); Potency, µM (series often up to 57.5 µM), inactives show top-dose activity change, negative = inhibition, hits mostly inhibitors; recombinant caspase-7, Ac-DEVD-AFC fluorescence rate; P55210; active means well fitted inhibition curve with a large enough effect in the main read-out, with a control signal flat, not every such curve was filed as active; inconclusive means small, poorly fitted or top-dose-only effect, or a change in a side signal; further: % of control where 0% means no effect
* = called active by the depositor; ? = inconclusive; . = no result given; [ ] = another dose, or the depositor's remark. A selection: hits, their analogues and other compounds. The true share with any hit is near 5%. Unless noted, the call rests on the fitted dose curve; in most records, active means well fitted curve in the direction sought with a large enough effect; inconclusive means small, poorly fitted or top-dose-only effect, or another doubt; inactive means no such curve, though single readings can be large; an effect the other way counts as inactive or inconclusive. Potency means the concentration at half of the fitted maximal effect.

SMILES	USP2a inh	HEK293 cAMP cs	TSHR agonist	Casp1 inh	CRE Fsk mod	Casp7 inh
COc1ccc(/C=C\C(=O)Nc2ccccc2C(=O)O)cc1OC	.	0.6%	11.4%	-0.6%	-11.5%	5.1%
CCSC(C)CC1C/C(=N/O)c2c(CC)noc2C1 (stereo unspecified)	5.1%	19.2%	15.6%	0.6%	?	-0.9%
CC(C)Oc1ccccc1C1CC(=O)Nc2cc3c(cc21)OCCO3 (stereo unspecified)	0.4%	?	?	-1.7%	6.31µM*	-0.3%
O=C(Cc1cccs1)NCc1ccco1	-2.9%	18.1%	20.9%	1.4%	-2.5%	-0.9%
CCn1c(SCC(N)=O)nc2c(c1=O)C1(CCCC1)Cc1ccccc1-2	2.9%[7.66 µM]	?	?	-5.3%	3.98µM*	-3.1%
CN1CCN(c2ncc3nc(-c4cccc(C#N)c4)c(=O)n(C[C@H]4CCCO4)c3n2)CC1	202.7%	-7.4%	-7.2%	.	10µM*	?
CCCn1c(SCc2ccc(Cl)cc2)nc2c1c(=O)[nH]c(=O)n2C	6.0%	?	?	0.0%	12.6µM*	-0.1%
Cc1nc2ccccc2c(=O)n1NS(C)(=O)=O	-2.0%	5.5%	-0.6%	1.9%	-2.0%	0.3%
COCCCNC(=O)c1c(N)n(-c2cccc(S(N)(=O)=O)c2)c2nc3ccccc3nc12	29.6%	-14.1%	-15.7%	.	12.6µM*	?
CCCCCCN	.	28.4%	2.4%	1.4%	-11.9%	-2.7%
O=C(O)CNCCc1ccccc1	.	-55.7%[11.4 µM]	?	2.0%[11.5 µM]	-0.8%[7.6 µM]	1.1%[11.5 µM]
N#CCSc1nnc(COc2cccc3ccccc23)n1-c1ccccc1	-18.7%	12.6µM*	?	-4.3%	-3.7%	-10.2%
COc1ccc2[nH]c3nc(SCc4nnc(-c5ccc(C)cc5)o4)nnc3c2c1	24.4%	9.0%	12.6%	0.8%	1µM*	3.4%
COc1cc(C(=O)NCc2cn3cccc(C)c3n2)cc(OC)c1OC	.	8.9%	6.3%	-4.8%	12.6µM*	3.2%
Cc1ccc(S(=O)(=O)N2CCN(C(=O)CN3CCc4ccccc4C3)CC2)cc1	24.3%	10µM*	?	1.9%	-28.7%	-0.1%
CCNc1ncc2nc(-c3cccs3)c(=O)n(CCc3ccccc3)c2n1	180.5%	?	?	.	?	?
CCCC[C@@H]1C[C@H]1C(NC(=O)c1ccccc1)c1ccc(C(F)(F)F)cc1 (stereo partly specified)	.	3.16µM*	?	-0.3%	13.1%	-0.4%
CC(=O)OC[C@H]1O[C@@H](O/N=C(\C)CCC(=O)OC[C@@H]2O[C@H](C#Cc3ccccc3)C=C[C@@H]2Oc2ccc(C)cc2)[C@H](OC(C)=O)[C@@H](OC(C)=O)[C@H]1OC(C)=O	.	1.8%[11.4 µM]	-5.9%[11.4 µM]	-2.7%[11.5 µM]	.	-2.6%[11.5 µM]
O=C(O)C1CCC(CNc2c(NC3CCCCC3)c(=O)c2=O)CC1 (stereo unspecified)	.	26.0%	38.2%	-2.4%	-0.1%	-0.3%
O=C(CSc1nnc(-c2cccnc2)n1Cc1ccco1)Nc1nc(-c2ccc(F)cc2)cs1	40.7%	25.5%	.	-4.7%	3.8%	-2.0%
CC(=O)N(CCP(=O)(c1ccccc1)c1ccccc1)Cc1ccco1	2.9%	31.6µM*	?	-2.5%	3.3%	0.9%
CCC(C)(C)NC(=O)C(c1cccn1C)N(Cc1ccccc1)C(=O)Cn1nnc2ccccc21 (stereo unspecified)	-9.5%	10µM*	?	-0.4%	-4.3%	1.3%
CCOc1ccc(NS(=O)(=O)c2ccc(C)c(C(=O)O)c2)cc1	.	-3.4%	6.2%	-0.8%	.	-1.0%
O=C(O)CCn1cnc2c(=S)nc[nH]c21	.	2.1%[11.4 µM]	2.1%[11.4 µM]	-0.5%[11.5 µM]	3.7%[7.6 µM]	-0.4%[11.5 µM]
CCOC(=O)c1c(NC(=O)CSc2nnc(-c3cccnc3)n2Cc2ccco2)sc(C)c1C	16.7%	?	?	-3.9%	3.98µM*	-5.9%
SMILES	USP2a inh	HEK293 cAMP cs	TSHR agonist	Casp1 inh	CRE Fsk mod	Casp7 inh
O=c1cnc2cnc(N3CCOCC3)nc2n1Cc1ccc(F)cc1	30.3%	2.51µM*	?	?	?	-25.0%
Cc1ccc(C(C(=O)NCc2ccco2)N(C(=O)Cn2nnc3ccccc32)c2ccccc2)o1 (stereo unspecified)	19.3%	20.9%	19.8%	-2.4%	1.3%	-6.0%
O=C(c1ccco1)N1CCN(S(=O)(=O)c2ccc(S(=O)(=O)NC3CCCCC3)cc2)CC1	210.4%	1.58µM*	?	-2.4%	3.5%	-1.5%
CC1CCN(CC[S-])CC1.O.O.[Cl][Pt]	.	-2.0%[11.4 µM]	-6.7%[11.4 µM]	0.5%[11.5 µM]	-13.7%[7.6 µM]	-0.6%[11.5 µM]
O=C(O)CCC(O)=C1S(=O)(=O)OCCOS1(=O)=O	.	-1.7%[11.4 µM]	-0.9%[11.4 µM]	-2.1%[11.5 µM]	-2.9%[7.6 µM]	-2.0%[11.5 µM]
C=CCN(C(=O)Cn1nnc2ccccc21)C(C(=O)NCCOC)c1ccc(OC)cc1OC (stereo unspecified)	31.4%	2.6%	4.5%	-0.2%	-1.9%	-5.1%
COc1ccc2cc3c(N)c(C(=O)NCc4ccco4)sc3nc2c1	22.8%	-22.1%	-9.7%	.	12.6µM*	-26.6%
CCN1c2ccccc2-c2nc3ccccc3n2C1c1ccncc1 (stereo unspecified)	17.7%	20µM*	?	-14.5%	?	-12.6%
[Cu].[O-]/N=C1/C(=[OH+])Nc2ccccc21.[O-]Nc1c(O)[nH]c2ccccc12	.	-1.2%[11.4 µM]	-2.6%[11.4 µM]	1.8%[11.5 µM]	2.8%[7.6 µM]	-0.1%[11.5 µM]
CCCn1nnnc1SCC(=O)NCc1cccs1	-6.7%	1.1%	5.5%	-1.7%	1.4%	-0.5%
CC1(C)CCC(=O)N[C@H]1CC(=O)C[C@H]1NC(=O)CCC1(C)C	.	11.0%[11.4 µM]	-6.2%[11.4 µM]	0.9%[11.5 µM]	3.4%[7.6 µM]	5.1%[11.5 µM]
Cc1cccc(NC(=O)c2cc(-c3ccco3)nc3ccccc23)n1	12.8%	25.1µM*	?	-10.3%	?	-7.2%
CCN1c2ccccc2-c2nc3ccccc3n2C1c1ccccn1 (stereo unspecified)	16.2%	15.8µM*	?	.	12.6µM*	?
CN(C)CC(C)(C)CNC(=O)c1ccc(-n2c(=O)c(=O)[nH]c3ccccc32)cc1	.	-19.2%	9.9%	-1.3%	.	1.0%
CC(C)CCN1CCc2nc(COc3ccccc3)c3c(c2C1)COC(C)C3 (stereo unspecified)	.	17.0%[11.4 µM]	3.4%[11.4 µM]	-3.0%[11.5 µM]	.	-0.9%[11.5 µM]
Cc1nc2cnc(N3CCNCC3)nc2n(Cc2cccs2)c1=O	13.1%	14.6%	5.3%	-1.7%	10µM*	-6.4%
CN(C)c1ncc2nc(-c3ccc(Cl)cc3)c(=O)n(CCC#N)c2n1	123.2%	-26.7%	-0.9%	.	?	?
COc1ccc(-n2c(=O)c(-c3cccc(C#N)c3)nc3cnc(N4CCNCC4)nc32)cc1	151.6%	?	?	?	10µM*	-28.5%
CCOc1ccccc1NC(=O)c1ccccc1-c1nc(-c2ccccc2)no1	2.3%	15.8µM*	?	-1.5%	?	-2.1%
CC(C)(C)Nc1nc(SCc2ccccc2)nc(N2CCOCC2)n1	-9.0%	1.1%	20.1%	0.4%	2.51µM*	-0.8%
CSc1ncnc2c1ncn2[C@@H]1O[C@@H](CO)[C@H](O)O[C@@H]1O	.	-5.7%[11.4 µM]	10.3%[11.4 µM]	-0.6%[11.5 µM]	-4.8%[7.6 µM]	1.7%[11.5 µM]
